Hits are enriched below; roughly 3.3% of the tested compounds scored in any of these assays.
TbPYK inhibitor: blocks Trypanosoma brucei pyruvate kinase | 0.12% of 410,000 active | Q57TT1 | Potency, µM (series often up to 76.8 µM), usual class: inhibitors | TbPYK enzyme, Kinase-Glo Plus ATP luminescence, 45 min | AID 624173; note: nearly all actives have a fitted effect of over 50% in size
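Luminescence from Kinase-Glo Plus, added after a 45-minute room-temperature reaction, served as the end-point read-out. The enzyme and substrate were preincubated with compound before ADP (130 uM final) initiated turnover. Concentration-effect curves came from normalized qHTS data.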
AmpC inh detg: inhibitors of E. coli AmpC beta-lactamase with detergent; P00811; AmpC hydrolysis of nitrocefin, absorbance 480 nm, 0.01% Triton; Potency, µM (highest dose often 114 µM), actives largely listed as inhibitors; 0.041% of 370,000 active; AID 485294; note: nearly all actives have a fitted effect of over 25% in size
Target sequence (P00811 whole entry, looked up): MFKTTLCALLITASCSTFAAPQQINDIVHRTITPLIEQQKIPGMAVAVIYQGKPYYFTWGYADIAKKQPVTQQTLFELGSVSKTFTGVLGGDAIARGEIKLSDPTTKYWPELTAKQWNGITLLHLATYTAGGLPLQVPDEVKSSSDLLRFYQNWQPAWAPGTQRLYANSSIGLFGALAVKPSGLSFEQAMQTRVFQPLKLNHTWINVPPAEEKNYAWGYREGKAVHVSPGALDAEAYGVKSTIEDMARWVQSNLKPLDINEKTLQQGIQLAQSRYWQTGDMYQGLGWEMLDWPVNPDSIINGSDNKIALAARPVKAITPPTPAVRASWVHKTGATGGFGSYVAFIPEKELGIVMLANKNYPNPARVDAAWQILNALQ
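AmpC (5.3 nM in the dispensed reagent) in 20 mM phosphate pH 7.0 with 0.01% (detergent screen) or 0.0001% Triton X-100 was preincubated with compounds for 15 min at room temperature. Nitrocefin was then added from an 800 uM solution, and hydrolysis was followed at 480 nm.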
Sm TGR block: blocks Schistosoma mansoni thioredoxin glutathione reductase; purified TGR, DTNB reduction, TNB absorbance 405 nm; Potency, µM (doses to about 114 µM), actives largely listed as inhibitors; 3% of 360,000 active; AID 485364; note: nearly all actives have a fitted effect of over 60% in size
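TGR 20 nM + NADPH 100 uM (dispensed conc.), cpd preinc 15 min RT; start with NADPH (500 uM addition) then DTNB (15 mM addition). Kinetic TNB absorbance, 405 nm filter. Four-parameter Hill fit across titration.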
SARS PLpro yeast: blocks SARS-CoV papain-like protease in a yeast assay; S. cerevisiae expressing SARS-CoV PLpro, growth rescue; Potency, µM (doses to about 32.9 µM), usual class: activators; 0.19% of 330,000 active; calls by dose curve; note: nearly all actives have a fitted effect of over 55% in size
RE007 growth inh: less growth of the S. pombe RE007 Vpr strain; S. pombe RE007 Vpr strain, BacTiter-Glo ATP luminescence, 24 h; Potency, µM (series often up to 92.2 µM), hits mostly inhibitors; 0.21% of 360,000 active; active = well fitted falling curve with a large enough effect; inconclusive = small, poorly fitted or top-dose-only effect; inactive = no such curve, though single readings can be large or run the other way; note: nearly all actives have a fitted effect of over 50% in size
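Fission yeast strain RE007, carrying one chromosomally integrated HIV-1 vpr copy, was seeded at OD 0.01 in PMG+AL medium with 23 nL pinned compound. After 24 h at 30 °C and 99% humidity, viability was read by BacTiter-Glo luminescence.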
AmpC no deterg: inhibitors of E. coli AmpC beta-lactamase without detergent. Potency, µM (top dose mostly 57.1 µM), hits mostly inhibitors. AmpC nitrocefin hydrolysis, absorbance 480 nm, 0.0001% Triton. P00811. 0.52% of 330,000 active; note: nearly all actives have a fitted effect of over 20% in size
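AmpC (5.3 nM in the dispensed reagent) in 20 mM phosphate pH 7.0 with 0.01% (detergent screen) or 0.0001% Triton X-100 was preincubated with compounds for 15 min at room temperature. Nitrocefin was then added from an 800 uM solution, and hydrolysis was followed at 480 nm.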
A number is an active result; [ ] = remark or other dose. Unless noted, calls come from the whole dose curve; as a rule, active = well fitted curve in the direction sought with a large enough effect; inconclusive = small, poorly fitted or top-dose-only effect, or another doubt; inactive = no such curve, though single readings can be large; an effect the other way counts as inactive or inconclusive.

COc1cc(Cn2c(=O)sc3ccccc32)ccc1OCCC(C)C was read as TbPYK inhibitor inactive, AmpC inh detg inactive and Sm TGR block inactive.
Cc1ccc2cc(/C=C/C(=O)c3ccco3)c(Cl)nc2c1 was read as TbPYK inhibitor inactive, AmpC inh detg inactive, Sm TGR block 8.9µM, SARS PLpro yeast inactive, RE007 growth inh inactive and AmpC no deterg inactive.
For CC1CCN(S(=O)(=O)c2ccc3c(c2)N(CC(=O)NCCN(C)C)C(=O)CO3)CC1 the results were TbPYK inhibitor inactive, AmpC inh detg inactive and Sm TGR block inactive.
CCCCn1cc(S(=O)(=O)c2ccc(CC)cc2)c(=O)c2cc(F)c(N3CCOCC3)cc21 was read as TbPYK inhibitor inactive, AmpC inh detg inactive and Sm TGR block inactive.
COc1ccccc1-c1nn2c(=O)cc(CN3CCN(C(=O)/C=C/c4ccccc4)CC3)nc2s1 was read as TbPYK inhibitor inactive, AmpC inh detg inactive and Sm TGR block inactive.
`COc1ccc(CNC(=O)C2CCN(Cc3nc(-c4ccc(Cl)cc4)oc3C)CC2)cc1` gave TbPYK inhibitor inactive, AmpC inh detg inactive and Sm TGR block inactive.
Cc1cccn2c(=O)c3cc(C(=O)NCc4ccccc4)c(=N)n(CCOCCO)c3nc12 was read as TbPYK inhibitor inactive, AmpC inh detg inactive and Sm TGR block inactive.
`CCc1cnc2c(c1SCC(=O)Nc1cc(Cl)ccc1OC)c(=O)n(C)c(=O)n2C` gave TbPYK inhibitor inactive, AmpC inh detg inactive and Sm TGR block inactive.
Screening CSc1oc(-c2ccco2)nc1S(=O)(=O)c1ccc(Br)cc1 returned TbPYK inhibitor inactive, AmpC inh detg inconclusive, Sm TGR block 50µM, SARS PLpro yeast inactive, RE007 growth inh inactive and AmpC no deterg inactive.
COc1ccc(-c2nnc(C3CCN(S(=O)(=O)c4cccc(Cl)c4)CC3)o2)cc1 was read as TbPYK inhibitor inconclusive, AmpC inh detg inactive and Sm TGR block inactive.
Cc1ccc(-c2noc(CCCC(=O)NCc3ccco3)n2)cc1 was read as TbPYK inhibitor inactive, AmpC inh detg inactive and Sm TGR block inactive.
CN(C)c1cccc(C(=O)N2CCC(c3c[nH]c4ccccc34)(c3c[nH]c4ccccc34)CC2)c1 was read as TbPYK inhibitor inactive, AmpC inh detg inactive and Sm TGR block inactive.
For Cc1cccc(C(=O)NNC(=O)c2c(O)c3ccccc3n(C)c2=O)c1 the results were TbPYK inhibitor inactive, AmpC inh detg inactive, Sm TGR block inactive, SARS PLpro yeast inactive, RE007 growth inh 39.8µM and AmpC no deterg inactive.
Screening COc1ccccc1C(=O)Nc1cc2c(cc1N1CCCCC1)n(C)c(=O)n2C returned TbPYK inhibitor inactive, AmpC inh detg inactive and Sm TGR block inactive.
`CCOC(=O)c1cc(OC(=O)c2ccccc2)n(-c2ccccc2)n1` gave TbPYK inhibitor inactive, AmpC inh detg inactive, Sm TGR block inactive, SARS PLpro yeast inactive, RE007 growth inh inactive and AmpC no deterg inactive.
Screening CCCC(=O)NC(Oc1ccc(Cl)cc1Cl)C(Cl)(Cl)Cl (stereo not given) returned TbPYK inhibitor inactive, AmpC inh detg inactive, Sm TGR block 32µM, SARS PLpro yeast inactive, RE007 growth inh inactive and AmpC no deterg inactive.
Cc1ccc(NCCC(=O)c2cccs2)cc1C was read as TbPYK inhibitor inactive, AmpC inh detg inactive, Sm TGR block inactive, SARS PLpro yeast inactive, RE007 growth inh 40µM and AmpC no deterg inactive.
Screening CCOC(=O)c1sc(S(C)=O)c2c1CCc1conc1-2 (stereo not given) returned TbPYK inhibitor inactive, AmpC inh detg inactive, Sm TGR block 1µM, SARS PLpro yeast inactive, RE007 growth inh inactive and AmpC no deterg inactive.
`CCOC(=O)c1cc(S(=O)(=O)N2CCN(c3ccccc3OC)CC2)[nH]n1` gave TbPYK inhibitor inactive, AmpC inh detg inconclusive and Sm TGR block inactive.
`Oc1c(Br)cc(C2N=C(c3ccccc3)NO2)cc1Br` (stereo not given) gave TbPYK inhibitor inconclusive, AmpC inh detg inactive, Sm TGR block 50.1µM, SARS PLpro yeast inactive, RE007 growth inh inconclusive and AmpC no deterg inactive.
Cc1cccc(N(C(=O)c2snc(C(N)=O)c2N)C(C(=O)NCC2CCCO2)c2c[nH]c3ccccc23)c1 (stereo not given) was read as TbPYK inhibitor inactive, AmpC inh detg inactive, Sm TGR block inactive, SARS PLpro yeast inactive, RE007 growth inh inactive and AmpC no deterg inactive.
O=c1[nH]c(=O)n(-c2cccc(F)c2)c(O)c1/C=C1\C=Nc2ccccc21 was read as TbPYK inhibitor inactive, AmpC inh detg inactive, Sm TGR block 35.5µM, SARS PLpro yeast inactive, RE007 growth inh inactive and AmpC no deterg inactive.
O=C(NC1CCCCCC1)C1c2ccccc2C(=O)N1Cc1ccco1 (stereo not given) was read as TbPYK inhibitor inactive, AmpC inh detg inactive, Sm TGR block 50.1µM, SARS PLpro yeast inactive, RE007 growth inh inactive and AmpC no deterg inactive.
`CC1CN(CC(=O)c2ccccc2Cl)CC(C)O1` (stereo not given) gave TbPYK inhibitor inactive, AmpC inh detg inactive, Sm TGR block 45µM, SARS PLpro yeast inactive, RE007 growth inh inactive and AmpC no deterg inactive.
Screening COc1ccc(C(C)=O)cc1COc1ccc(F)cc1 returned TbPYK inhibitor inactive, AmpC inh detg inactive, Sm TGR block inactive, SARS PLpro yeast inactive, RE007 growth inh inactive and AmpC no deterg inactive.
CN(C)S(=O)(=O)c1ccc2c(c1)/C(=C/c1cc3c([nH]1)CCCC3)C(=O)N2 was read as TbPYK inhibitor inactive, AmpC inh detg inconclusive, Sm TGR block 50µM, RE007 growth inh inactive and AmpC no deterg inactive.
Screening COc1ccc(Cc2n[nH]c(=S)n2C)cc1Br returned TbPYK inhibitor inconclusive, AmpC inh detg inactive, Sm TGR block 31.6µM, SARS PLpro yeast inactive, RE007 growth inh inactive and AmpC no deterg inactive.
For CCOc1cccc(C(=O)N(Cc2ccc(N(C)C)cc2)CC2CCCO2)c1 (stereo not given) the results were TbPYK inhibitor inactive, AmpC inh detg inactive and Sm TGR block inactive.
`CCOc1ccc(C(C(=O)NCC2CCCO2)N(C(=O)c2snc(C(N)=O)c2N)c2ccc(F)cc2)cc1` (stereo not given) gave TbPYK inhibitor inactive, AmpC inh detg inactive, Sm TGR block inactive, SARS PLpro yeast inactive, RE007 growth inh inactive and AmpC no deterg inactive.
`CC1=C([N+](=O)[O-])C(c2ccccc2)C2=C(N1)c1ccccc1C2=O` (stereo not given) gave TbPYK inhibitor inactive, AmpC inh detg inactive, Sm TGR block 14µM, SARS PLpro yeast inactive, RE007 growth inh inactive and AmpC no deterg inactive.
`CC(C)N1C(=S)N(Cc2ccco2)C(=O)C1CC(=O)Nc1ccccc1` (stereo not given) gave TbPYK inhibitor inactive, AmpC inh detg inactive, Sm TGR block 40µM, SARS PLpro yeast inactive, RE007 growth inh inconclusive and AmpC no deterg inactive.
